The target in assay [1] is Inward rectifier potassium channel 2 (Mus musculus) (UniProt P35561). As to the kind of experiment: mouse Kir2.1 channel blockers, retest, confirmation, cell-based, FluxOR thallium flux, duplicate (AID 2032;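 active = Primary-screen hit whose thallium flux fell at least 3 control SD below untreated wells in both duplicates, with normal baseline fluorescence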). The settings on record: Kir2.1-expressing cells, FluxOR thallium flux fluorescence, at 10 µM; active compounds read low.
Assay [2] can be described thus: nonspecific thallium flux effects in parental HEK293 cells, confirmation, counter-screen for Kir2.1 inhibitor project, cell-based, FluxOR thallium flux, duplicate, single concentration (AID 2105;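 active = dye signal at least 3 control SD above or below untreated wells in both duplicates, raw fluorescence within 3, either direction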;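 as to FluxOR signal as % of negative control (100 = no effect): percent is based on the flux ratio of peak minus minimum fluorescence over baseline F0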). The settings on record: FluxOR thallium flux fluorescence, at 10 µM; 0% = unstimulated blank wells.
Assay [3] can be described thus: nonspecific thallium flux increase in parental CHO-K1, confirmation, counter-screen for KCNQ2 potentiator project, cell-based, FluxOR thallium flux, duplicate (AID 2282;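 active = signal rise of at least 3 SD above the untreated control mean, in both duplicate wells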;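 also: counter screen of KCNQ2 potentiator hits so any rise reflects channel-independent effects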). The settings on record: parental CHO-K1 cells, FluxOR thallium flux fluorescence; at 10 µM; active compounds read high; zero = vehicle mean+3SD, 100% = vehicle-minus-blank window.
The target of assay [4] is Potassium voltage-gated channel subfamily KQT member 1 (Homo sapiens) (UniProt P51787). The experiment in a line: human KCNQ1 channel potentiation off-target, confirmation, selectivity assay for KCNQ2 potentiator project, cell-based, CHO, FluxOR thallium flux (AID 2283;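 active = fluorescence ratio rise of at least 3 SD of vehicle wells above their mean, in both replicate wells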;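 also: 0% = vehicle mean plus 3 SD and 100% = vehicle minus unstimulated blank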). Conditions: CHO KCNQ1 stable, FluxOR thallium flux fluorescence; at 10 µM; active compounds read high; beyond 3SD, as % of vehicle-control signal.

The target of assay [5] is Potassium voltage-gated channel subfamily KQT member 2 (Rattus norvegicus) (UniProt O88943). The experiment in a line: rat KCNQ2 channel potentiators, confirmation, cell-based, CHO, FluxOR thallium flux, duplicate (AID 2287;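 active = fluorescence ratio rising 3 SD or more over the vehicle control mean in both replicates, plus primary screen hit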;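 also: peak minus minimum thallium fluorescence divided by baseline after K/Tl stimulus; 0% = vehicle mean plus 3 SD and 100% = vehicle minus unstimulated blank difference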). Conditions: CHO-KCNQ2 cells, FluxOR thallium flux fluorescence; at 10 µM; active compounds read high.
The target in assay [6] is Inward rectifier potassium channel 2 (Mus musculus) (UniProt P35561). The experiment in a line: PubChem AID 2345.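 Also: 0% = vehicle mean plus 3 SD and 100% = vehicle minus no-stimulus blank window.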 Conditions: HEK293 Kir2.1, FluxOR thallium flux fluorescence; at 10 µM; active compounds read high.
In assay [7] the test system is TRPC4 beta (transient receptor potential cation channel C4), mouse. The experiment in a line: activators of mouse TRPC4 channel, confirmation, cell-based, Fluo4 calcium, HEK293 TRPC4beta/mu-opioid, duplicates, 10 µM (AID 2426;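 active = fluorescence ratio normalized to control raised more than 50% in primary screen plus both repeat runs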). Conditions: Fluo4 calcium fluorescence, at 10 µM; active compounds read high.
Assay [8] concerns transient receptor potential cation channel C4 beta (TRPC4), mouse. The experiment in a line: activators of mouse TRPC4 channel, confirmation, cell-based, second round, Fluo4, HEK293 TRPC4beta/mu-opioid, 1 µM (AID 2461;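 active = primary screen active and over 50% activation in each of two duplicate runs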). The settings on record: Fluo4 calcium fluorescence, at 1 µM; active compounds read high.
Assay [9] has as its system TRPC4 (transient receptor potential cation channel C4 beta), mouse. As to the kind of experiment: positive allosteric modulators of mouse TRPC4, confirmation, cell-based, second round, Fluo-4, HEK293 TRPC4beta/mu-opioid, 1 µM (AID 2554;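 active = primary screen hit whose fluorescence ratio, in both repeats, exceeds the weak agonist control mean by 3 SD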). The settings on record: DAMGO EC20, Fluo-4 calcium flux, at 1 µM; active compounds read high.
For assay [10], the system named is TRPC4 beta (transient receptor potential cation channel C4), mouse. The experiment in a line: positive allosteric modulators of mouse TRPC4, confirmation, cell-based, Fluo-4, HEK293 TRPC4beta/mu-opioid (AID 2555;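 active = primary screen hit whose calcium fluorescence ratio, in both repeats, exceeds the weak agonist control mean by 3 SD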). The settings on record: DAMGO EC20, Fluo-4 calcium flux, at 10 µM; active compounds read high. On the technique in general: Calcium assays in cells follow changes in intracellular calcium, usually with a dye or a luminescent sensor.

For assay [11], the target named is Potassium voltage-gated channel subfamily KQT member 2 (Rattus norvegicus) (UniProt O88943). As to the kind of experiment: potentiators of retigabine-insensitive KCNQ2 W236L, mechanism study for KCNQ2 potentiator project, cell-based, rat KCNQ2 W236L, CHO, automated patch clamp (AID 2558;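 active = current increase at least 3 SD of the untreated controls above them in both duplicate recordings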). Conditions: at 25 µM; outcome: automated patch clamp current. On the technique in general: The patch-clamp technique gives a direct electrical read-out from membranes.

Assay [12] addresses Short transient receptor potential channel 4 (Mus musculus) (UniProt Q9QUQ5). The experiment in a line: inhibitors of mouse TRPC4 channel, confirmation, cell-based, Fluo4, HEK293 TRPC4beta/mu-opioid (AID 2636;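 active = calcium signal cut by more than 3 SD below the full-agonist control yet still positive, in both repeats and the earlier primary screen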). The settings on record: DAMGO, Fluo4 calcium flux, at 10 µM; active compounds read high.
The target is the same in assay [13]. As to the kind of experiment: inhibitors of mouse TRPC4 channel, confirmation, cell-based, second round, Fluo4, HEK293 TRPC4beta/mu-opioid, 1 µM (AID 2637;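 active = calcium signal ratio cut to more than 3 SD under the fully stimulated control mean yet still positive, in both repeats and the primary screen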;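 also: percent of integrated ratio relative to wells lacking test compound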). Conditions: Fluo4 calcium flux, DAMGO, at 1 µM; active compounds read high.
The target is the same in assay [14]. The experiment in a line: mouse TRPC4 channel activators, dose response, cell-based, HEK293 TRPC4/mu-opioid, Fluo-4 calcium (AID 434937;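 active = primary screen activator hit with a dose response curve and TRPC4 channel activation at any tested dose; inactive = no activation, no dose response, or not a primary hit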).
The target is the same in assay [15]. As to the kind of experiment: TRPC4 positive allosteric modulators, dose response, cell-based, HEK293 TRPC4/mu-opioid, Fluo-4 calcium, EC20 DAMGO (AID 434941;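 active = earlier screen potentiator hit that boosts the TRPC4 ion channel at some dose, with a dose response; inactive = no potentiation, no dose response, or not a prior hit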;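 also: calcium entry triggered by an EC20 dose of DAMGO at the co-expressed mu-opioid receptor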).
Assay [16] has as its target Short transient receptor potential channel 6 (Mus musculus) (UniProt Q61143). The experiment in a line: inhibition of mouse TRPC6 channel, confirmation, selectivity assay for TRPC4 inhibitor project, cell-based, HEK293, membrane potential dye, duplicate (AID 434948;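 active = active in primary screen and both duplicates, each dropping signal beyond three positive-control SD with fluorescence still positive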). The settings on record: HEK293 TRPC6, membrane potential dye fluorescence, at 10 µM, stimulated with maximal-effect acetylcholine; active compounds read high.

The target is the same in assay [17]. As to the kind of experiment: activation of mouse TRPC6 channel, confirmation, selectivity assay for TRPC4 activator project, cell-based, HEK293, membrane potential dye, duplicate (AID 434950;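 active = membrane potential signal rise above negative control mean plus 3 SD in both duplicates, also active in the earlier TRPC4 screen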). The settings on record: HEK293 TRPC6, membrane potential fluorescence, at 10 µM; active compounds read high.
The target is the same in assay [18]. As to the kind of experiment: TRPC6 potentiation by TRPC4 potentiator hits, confirmation, selectivity assay for TRPC4 potentiator project, HEK293 cells, membrane potential dye, duplicate (AID 434952;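 active = compound raising the membrane signal above positive-control mean plus 3 SD in both repeats, and a primary screen hit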). Conditions: HEK293 TRPC6, membrane potential dye fluorescence, at 10 µM, maximal acetylcholine added after compound; active compounds read high.
Assay [19] has as its target Short transient receptor potential channel 4 (Mus musculus) (UniProt Q9QUQ5). As to the kind of experiment: calcium flux activators in TRPC4/5HT1a cells, counter-screen for TRPC4 activator project, cell-based, second counter screen, HEK293 TRPC4/5HT1a, Fluo-4 (AID 434977;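 active = calcium signal rise above buffer-control mean plus 5 SD in both duplicates, and also a hit in the primary screen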). The settings on record: Fluo-4 calcium flux, at 10 µM; active compounds read high.
Assay [20] can be described thus: calcium flux inhibitors in TRPC4/5HT1a cells, confirmation, counter-screen for TRPC4 inhibitor project, cell-based, second counter screen, HEK293 TRPC4/5HT1a, Fluo-4 (AID 434978;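 active = primary screen active whose calcium signal fell more than 3 SD beyond the full-serotonin control mean in both duplicate plates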). The settings on record: Fluo-4 calcium flux, at 10 µM, serotonin added to trigger calcium flux; active compounds read high.
Assay [21] relates to TRPC4 (mouse), co-expressed with 5HT1a in HEK293. As to the kind of experiment: calcium flux potentiators in TRPC4/5HT1a cells, confirmation, counter-screen for TRPC4 potentiator project, cell-based, second counter screen, HEK293 TRPC4/5HT1a, Fluo-4 (AID 434979;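 active = signal rise over 3 SD above mean of control wells given weak agonist, in both repeats and first screen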). The settings on record: Fluo-4 calcium flux, at 10 µM, serotonin added at its EC20 dose; active compounds read high.
A short description of assay [22]: calcium flux activation in mu-opioid HEK293 cells, confirmation, counter-screen for TRPC4 activator project, cell-based, HEK293 mu-opioid receptor line (AID 449723;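 active = hit in primary screen, with calcium signal over 5 SD above buffer well mean in both duplicates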;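 also: counter screen cells carry the mu-opioid receptor alone and lack TRPC4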). The settings on record: Fluo-4 calcium fluorescence, at 10 µM; active compounds read high.
Assay [23] is described as follows: calcium flux enhancement in mu-opioid HEK293 cells, confirmation, counter-screen for TRPC4 allosteric potentiator project, cell-based, HEK293 mu-opioid receptor line (AID 449724;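 active = calcium signal rise more than 3 SD above the low-dose agonist control mean, in both duplicate plates and the primary screen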;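 also: HEK293 cells carrying mu-opioid receptor only with no TRPC4 channel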). Conditions: Fluo-4 calcium flux, at 10 µM, compound added before EC20 DAMGO stimulus; active compounds read high.
Assay [24] concerns the target Voltage-gated inwardly rectifying potassium channel KCNH2 (Homo sapiens) (UniProt Q12809). As to the kind of experiment: hERG channel inhibition, counter-screen for Kir2.1 inhibitor project, cell-based, thallium flux (AID 2236).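 Also: host cells are CHO cells stably expressing hERG.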 The settings on record: hERG-expressing cells, at 10 µM; active compounds read high.
In assay [25] the target is Potassium channel subfamily K member 9 (Homo sapiens) (UniProt Q9NPC2). As to the kind of experiment: KCNK9 channel inhibition, selectivity assay for Kir2.1 inhibitor project, cell-based (AID 2329). The settings on record: KCNK9-expressing cells, ion flux inhibition, at 10 µM; active compounds read high.
Assay [26] concerns the target Inward rectifier potassium channel 2 (Mus musculus) (UniProt P35561). As to the kind of experiment: mouse Kir2.1 channel blockers, Kir2.1 inhibitor project, cell-based, secondary, automated electrophysiology (AID 463252). Conditions: Kir2.1 cells, automated patch-clamp current inhibition, at 25 µM; active compounds read high.

Values without a mark were called inactive. For some assays here: Potency and affinity values are given separately. This is one part of the list. The source made the active and inactive calls.

Chain of Inward rectifier potassium channel 2 (Mus musculus) (P35561 whole entry, looked up): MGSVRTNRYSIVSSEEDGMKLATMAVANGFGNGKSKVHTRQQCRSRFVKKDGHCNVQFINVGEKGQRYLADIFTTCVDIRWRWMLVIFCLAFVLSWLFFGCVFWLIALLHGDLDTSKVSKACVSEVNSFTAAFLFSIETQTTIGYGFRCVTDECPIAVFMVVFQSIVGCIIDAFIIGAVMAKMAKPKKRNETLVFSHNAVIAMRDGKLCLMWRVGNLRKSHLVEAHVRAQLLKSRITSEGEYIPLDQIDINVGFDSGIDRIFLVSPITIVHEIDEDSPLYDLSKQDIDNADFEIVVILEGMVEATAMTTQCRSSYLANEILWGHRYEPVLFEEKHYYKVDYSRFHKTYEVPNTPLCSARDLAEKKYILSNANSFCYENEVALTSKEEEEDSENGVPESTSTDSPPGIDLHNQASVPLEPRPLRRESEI
Chain of Voltage-gated inwardly rectifying potassium channel KCNH2 (Homo sapiens) (Q12809 whole entry, looked up): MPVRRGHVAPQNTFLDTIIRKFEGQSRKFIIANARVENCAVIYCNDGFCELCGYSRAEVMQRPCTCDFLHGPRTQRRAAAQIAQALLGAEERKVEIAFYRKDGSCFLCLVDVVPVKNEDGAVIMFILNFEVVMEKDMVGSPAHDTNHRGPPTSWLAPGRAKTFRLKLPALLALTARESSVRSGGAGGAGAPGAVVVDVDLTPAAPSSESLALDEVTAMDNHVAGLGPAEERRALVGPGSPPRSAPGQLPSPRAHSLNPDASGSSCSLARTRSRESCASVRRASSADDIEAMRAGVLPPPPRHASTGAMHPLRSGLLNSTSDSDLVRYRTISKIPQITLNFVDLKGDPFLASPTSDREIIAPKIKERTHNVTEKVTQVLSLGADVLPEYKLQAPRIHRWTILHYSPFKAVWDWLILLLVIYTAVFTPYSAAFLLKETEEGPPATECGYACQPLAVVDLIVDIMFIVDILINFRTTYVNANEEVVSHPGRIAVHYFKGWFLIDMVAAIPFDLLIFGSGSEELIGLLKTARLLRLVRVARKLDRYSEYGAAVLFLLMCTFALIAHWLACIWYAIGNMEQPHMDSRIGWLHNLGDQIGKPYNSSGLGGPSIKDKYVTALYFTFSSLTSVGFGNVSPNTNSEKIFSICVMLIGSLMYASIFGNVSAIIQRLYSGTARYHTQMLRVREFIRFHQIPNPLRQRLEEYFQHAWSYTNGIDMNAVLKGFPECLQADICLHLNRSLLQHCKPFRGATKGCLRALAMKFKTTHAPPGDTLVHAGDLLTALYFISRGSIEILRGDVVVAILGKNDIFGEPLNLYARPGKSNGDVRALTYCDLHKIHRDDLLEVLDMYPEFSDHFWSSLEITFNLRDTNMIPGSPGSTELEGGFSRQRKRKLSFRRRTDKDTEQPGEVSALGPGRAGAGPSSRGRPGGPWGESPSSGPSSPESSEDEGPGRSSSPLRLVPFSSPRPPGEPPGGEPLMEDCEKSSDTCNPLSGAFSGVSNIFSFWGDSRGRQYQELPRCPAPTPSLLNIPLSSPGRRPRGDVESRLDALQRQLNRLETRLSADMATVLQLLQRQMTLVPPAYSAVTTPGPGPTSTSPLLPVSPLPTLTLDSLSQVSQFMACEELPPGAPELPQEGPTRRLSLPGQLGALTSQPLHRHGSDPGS
Chain of Short transient receptor potential channel 4 (Mus musculus) (Q9QUQ5 whole entry, looked up): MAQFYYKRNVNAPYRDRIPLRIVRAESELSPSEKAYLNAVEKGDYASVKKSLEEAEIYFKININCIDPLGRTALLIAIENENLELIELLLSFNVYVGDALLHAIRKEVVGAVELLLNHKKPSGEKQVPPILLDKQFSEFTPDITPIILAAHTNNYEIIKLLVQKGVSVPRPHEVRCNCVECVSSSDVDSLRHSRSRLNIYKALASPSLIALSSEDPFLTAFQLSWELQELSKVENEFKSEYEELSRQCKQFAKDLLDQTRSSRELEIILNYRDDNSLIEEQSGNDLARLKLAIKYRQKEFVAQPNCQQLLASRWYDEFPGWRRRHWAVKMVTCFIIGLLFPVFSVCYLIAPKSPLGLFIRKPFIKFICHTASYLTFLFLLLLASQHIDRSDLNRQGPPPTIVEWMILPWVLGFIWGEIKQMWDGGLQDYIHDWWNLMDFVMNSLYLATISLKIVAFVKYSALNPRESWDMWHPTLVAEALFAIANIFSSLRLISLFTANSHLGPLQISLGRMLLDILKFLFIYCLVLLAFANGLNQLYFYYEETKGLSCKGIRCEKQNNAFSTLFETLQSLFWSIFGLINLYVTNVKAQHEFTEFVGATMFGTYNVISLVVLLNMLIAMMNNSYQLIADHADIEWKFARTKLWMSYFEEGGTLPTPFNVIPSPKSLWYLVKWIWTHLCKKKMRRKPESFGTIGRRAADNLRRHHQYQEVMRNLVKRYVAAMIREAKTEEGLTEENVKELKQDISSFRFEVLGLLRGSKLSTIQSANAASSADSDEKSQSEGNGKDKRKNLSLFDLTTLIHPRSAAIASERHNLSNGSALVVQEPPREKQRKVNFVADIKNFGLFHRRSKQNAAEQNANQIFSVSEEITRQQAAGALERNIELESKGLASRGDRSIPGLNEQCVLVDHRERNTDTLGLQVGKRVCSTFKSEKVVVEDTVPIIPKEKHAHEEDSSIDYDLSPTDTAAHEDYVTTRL
Chain of Potassium voltage-gated channel subfamily KQT member 1 (Homo sapiens) (P51787 whole entry, looked up): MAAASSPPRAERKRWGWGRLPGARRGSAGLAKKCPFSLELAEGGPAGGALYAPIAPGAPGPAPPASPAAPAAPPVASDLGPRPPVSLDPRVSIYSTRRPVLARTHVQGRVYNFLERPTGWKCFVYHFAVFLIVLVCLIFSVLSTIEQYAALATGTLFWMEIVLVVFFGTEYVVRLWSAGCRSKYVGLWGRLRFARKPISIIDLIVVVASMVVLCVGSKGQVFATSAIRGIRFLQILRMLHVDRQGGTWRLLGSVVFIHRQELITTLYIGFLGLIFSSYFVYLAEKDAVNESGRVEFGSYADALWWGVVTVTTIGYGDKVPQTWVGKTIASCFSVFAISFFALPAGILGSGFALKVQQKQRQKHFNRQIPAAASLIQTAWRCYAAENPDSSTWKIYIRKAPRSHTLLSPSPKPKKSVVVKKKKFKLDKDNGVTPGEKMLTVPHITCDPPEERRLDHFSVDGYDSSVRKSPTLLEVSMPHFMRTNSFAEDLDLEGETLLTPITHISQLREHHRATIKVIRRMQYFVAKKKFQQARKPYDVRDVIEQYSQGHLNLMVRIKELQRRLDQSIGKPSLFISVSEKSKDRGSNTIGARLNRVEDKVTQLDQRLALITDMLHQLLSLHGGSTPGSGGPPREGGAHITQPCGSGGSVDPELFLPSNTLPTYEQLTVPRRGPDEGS
Chain of Short transient receptor potential channel 6 (Mus musculus) (Q61143 whole entry, looked up): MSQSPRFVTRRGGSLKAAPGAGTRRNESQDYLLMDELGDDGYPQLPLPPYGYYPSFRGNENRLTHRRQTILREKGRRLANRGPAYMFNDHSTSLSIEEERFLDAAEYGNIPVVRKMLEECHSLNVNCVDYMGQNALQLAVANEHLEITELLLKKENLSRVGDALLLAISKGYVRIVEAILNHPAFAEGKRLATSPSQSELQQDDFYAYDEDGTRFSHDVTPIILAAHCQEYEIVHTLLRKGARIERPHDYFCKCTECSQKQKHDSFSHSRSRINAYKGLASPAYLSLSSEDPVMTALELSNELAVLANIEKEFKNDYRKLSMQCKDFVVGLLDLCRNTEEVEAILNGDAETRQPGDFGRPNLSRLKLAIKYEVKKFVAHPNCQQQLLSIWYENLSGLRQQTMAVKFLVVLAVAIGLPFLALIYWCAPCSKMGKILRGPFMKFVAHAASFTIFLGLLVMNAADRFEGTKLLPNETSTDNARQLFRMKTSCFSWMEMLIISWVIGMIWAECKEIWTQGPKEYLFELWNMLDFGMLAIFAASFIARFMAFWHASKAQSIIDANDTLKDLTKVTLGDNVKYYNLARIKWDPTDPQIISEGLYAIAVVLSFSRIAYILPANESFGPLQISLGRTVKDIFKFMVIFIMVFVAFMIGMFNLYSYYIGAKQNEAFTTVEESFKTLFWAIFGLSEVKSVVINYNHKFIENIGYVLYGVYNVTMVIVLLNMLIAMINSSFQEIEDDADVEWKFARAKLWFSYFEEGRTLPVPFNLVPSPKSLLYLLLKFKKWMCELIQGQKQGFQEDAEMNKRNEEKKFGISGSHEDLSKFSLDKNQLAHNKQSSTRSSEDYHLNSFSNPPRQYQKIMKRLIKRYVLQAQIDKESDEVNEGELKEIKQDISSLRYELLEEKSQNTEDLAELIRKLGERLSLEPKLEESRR

For `Cc1ccc(C(=O)Nc2nnc(C3=COCCO3)o2)cc1C`, the compound was called inactive in [1], in assay [2], in assay [7], in assay [8], in assay [9] and in assay [10]. Moreover, the result in assay [11], in assay [14], in assay [15], in [16], in assay [17] and in assay [18] was inactive. The result in assay [19], in [21], in [22] and in [23] was inactive. The activity increase over 3SD of controls in [3] was 50.1% (active). Moreover, in assay [4], the activation over 3SD threshold was -7.9%. Further, the potentiation, less the hit threshold in [5] is 4.5% (active). The activity over 3SD threshold in assay [6] was -30.3%. In addition, the inhibition was 66% (active) in [12], 44% (active) in assay [13] and 42.2% (active) in [20].

`CC1(c2ccccc2Cl)NC(=O)N(CC(=O)NC(=O)NCc2ccco2)C1=O` (centres undefined): the result in assay [1] and in [2] was inactive. In [3], the activity increase over 3SD of controls is 15.2% (active). Moreover, the activation over 3SD threshold in assay [4] is -28.7%. The potentiation, less the hit threshold in assay [5] was -11.8%. In [6], the activity over 3SD threshold is -15.3%.

As for `Cc1ccc(Nc2c3c(nc4ccccc24)CCC3)cc1`, the Tl flux remaining, % of negative control (active compounds read low) in [1] is 16% (active). The outcome in [2] and in [25] was inactive. For the same compound, the inhibition in assay [24] was 61% (active); in assay [26], 83.9% (active).

As to `CC1=NN(C(=O)c2ccc(Br)cc2)C(O)(c2ccccc2)C1` (centres undefined), the outcome in [1] was inactive. In addition, the FluxOR signal as % of negative control (100 = no effect) in assay [2] is 73.5% (active). Besides, the activity increase over 3SD of controls in [3] was -19%. Moreover, the activation over 3SD threshold in [4] was -5.7%. Further, in assay [5], the potentiation, less the hit threshold is -11.5%. Further, in assay [6], the activity over 3SD threshold is -31.6%.

In the case of `CCCc1nc2sc3c(c2c(=O)n1NC(=O)CCCl)CCCC3`, the result in assay [1], in assay [2] and in [11] was inactive. In assay [3], the activity increase over 3SD of controls was -7%. Besides, the activation over 3SD threshold in assay [4] is 28.9% (active). The potentiation, less the hit threshold in assay [5] was 69.9% (active). Also, in [6], the activity over 3SD threshold is -17.7%.

Turning to `O=C(CCCN1CCc2[nH]c3ccc(F)cc3c2C1)c1ccc(F)cc1`, the Tl flux remaining, % of negative control (active compounds read low) in assay [1] is 46% (active). Further, the result in assay [2] and in assay [25] was inactive. The values for the inhibition in assay [24] and in [26] were 69% (active) and 5.5% (active), respectively.

Regarding `C/C=C(/C)C(=O)OC1Cc2c(ccc3ccc(=O)oc23)OC1(C)C` (centres undefined), the Tl flux remaining, % of negative control (active compounds read low) in [1] is 63% (active). Besides, the outcome in assay [2], in [24], in [25] and in [26] was inactive.

As to `CC1COc2ccccc2N1S(=O)(=O)c1ccccc1` (centres undefined), the Tl flux remaining, % of negative control (active compounds read low) in assay [1] is 60% (active). The result in assay [2] was inactive.

One may read the inhibition as the drop in the measured response relative to a control, in per cent.

(Values after PubChem BioAssay.)
